# Compounds with a hit are over-represented: about 32% of the library has one in this group of screens.
# CYP2C9 activ – activators of human CYP2C9; activation factor at 5 µM; P11712; recombinant CYP2C9, luciferin-H conversion, luminescence; hits give high values; factor 1 = untreated enzyme, 0 = blocked; hit rate 1.4% among 96,000;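 active = activation factor of 2 or more for CYP2C9 at a 5 µM dose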;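 also: 0 = sulfaphenazole-blocked wells and 1 = vehicle-only wells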
# Target sequence (P11712 whole entry, looked up): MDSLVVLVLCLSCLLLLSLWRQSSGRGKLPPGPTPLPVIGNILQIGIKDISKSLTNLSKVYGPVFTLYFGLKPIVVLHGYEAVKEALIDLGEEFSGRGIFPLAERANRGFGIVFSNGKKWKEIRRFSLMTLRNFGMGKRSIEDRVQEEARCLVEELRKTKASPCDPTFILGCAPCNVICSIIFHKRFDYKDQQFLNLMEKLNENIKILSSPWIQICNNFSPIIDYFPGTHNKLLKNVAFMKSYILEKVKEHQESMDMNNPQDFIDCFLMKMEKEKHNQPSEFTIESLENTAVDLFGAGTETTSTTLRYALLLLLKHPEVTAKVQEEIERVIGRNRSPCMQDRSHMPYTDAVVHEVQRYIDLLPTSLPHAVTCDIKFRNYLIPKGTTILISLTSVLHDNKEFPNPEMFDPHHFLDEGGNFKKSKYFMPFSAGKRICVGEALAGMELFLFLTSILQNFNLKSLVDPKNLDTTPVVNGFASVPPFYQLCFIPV
# CYP2C19 act – activators of human cytochrome P450 2C19 | P33261 | recombinant CYP2C19, luciferin-H EGE luminescence; hits give high values; 0 = fully inhibited enzyme, 1 = untreated enzyme | activation factor at 5 µM | 96,000 tested, under 10 active;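 active = activation factor of at least 2 at 5 µM in the primary screen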;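 also: 0 = wells with 2.5 mM tranylcypromine and 1 = vehicle-only wells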
# CYP2C9 inhib – human CYP2C9 inhibition. P11712. CYP2C9 Supersomes, luciferin-H conversion, luminescence. inhibition, % at 5 µM. hit rate 20% among 96,000. AID 777;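 active = blocking of liver enzyme CYP2C9 beyond about 50% at 5 µM, limit read from the data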
# CYP2C19 inhib – human CYP2C19 inhibition; P33261; CYP2C19 Supersomes, luciferin-H EGE luminescence, 30 min; inhibition, % at 5 µM; hit rate 21% among 96,000; AID 778;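 active = CYP2C19 inhibition above a set limit at 5 µM in the primary screen, cut at about 50% in these data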;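 also: plate controls were negative control wells for no effect and 2.5 mM tranylcypromine positive control for full effect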
# PostGolgi yeast – growth inhibition of a yeast mutant, post-Golgi transport screen. post-Golgi transport phenotypic cell assay. inhibition, % at 10 µM. hit rate 0.9% among 98,000;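 also: yeast cells grown in 1536-well plates; yeast grown about 18 h at 30C before absorbance read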
# PostGolgi ctrl – yeast control strain growth, post-Golgi counter-screen; efflux-deficient yeast background strain, growth absorbance A615, 16 h; inhibition, % at 10 µM; hit rate 5% among 98,000
# Starred values were filed as active, the others as inactive; . = no result given. Rule as the data show it, unless noted: active = inhibition above about 30%; inactive = the rest.
SMILES,CYP2C9 activ,CYP2C19 act,CYP2C9 inhib,CYP2C19 inhib,PostGolgi yeast,PostGolgi ctrl
C=CCn1c(NC(=O)CC)c(C(=O)OCC)sc1=S,0.7,0.5,32,52*,-4,3
O=C(O)CCCNS(=O)(=O)c1cccc2nsnc12,1,1.1,1,-6,-4,-1
CCOC(=O)Cn1ncc(-c2ccccc2)c1N,.,.,.,.,3,3
Cc1cc(C)c2nc(SC(C)C#N)cc(C)c2c1 (centres undefined),1.2,1,-19,-4,-1,10
O=S(=O)(c1ccccc1)n1ccc2ccccc21,2.4*,0.6,-138,36,-5,13
CC(C)Cn1c(=O)c2ccccc2c2ccccc2c1=O,0.9,0.7,14,35,3,33*
OC(CSc1c(Cl)cccc1Cl)CN1CCN(c2ccccc2F)CC1 (centres undefined),0.7,0.8,30,21,-2,26
COc1cc(C2C(C(C)=O)=C(C)Nc3ncnn32)ccc1O (centres undefined),1.1,1.1,-6,-14,9,5
COc1ccc(C2Nc3ccccc3C(=O)N2c2ccc(C)cc2)cc1Cn1cc([N+](=O)[O-])cn1 (centres undefined),0.1,0.5,90*,46,-18,7
CCOC(=O)C1CCN(CC(O)COc2ccc(C(=O)CC)cc2)CC1 (centres undefined),0.9,1,6,4,3,8
CC(C)CCn1cnc2c(c1=O)c1nc3ccccc3nc1n2Cc1ccc2c(c1)OCO2,1,0.9,4,7,1,-2
COc1ccccc1CNc1ccc(N2CCOCC2)c(C(=O)O)c1,1,1.1,-4,-9,-3,6
O=C(Cn1nnc(-c2ccccc2F)n1)NCCc1ccccc1,0.7,0.3,33,70*,-6,3
C=CCn1c(SCC(=O)NCc2ccco2)nnc1-c1ccc2ccccc2n1,0.4,0.7,59*,28,4,18
Cc1c(C(=O)N2CCOCC2)sc2ncnc(N3CCc4ccccc4C3)c12,0.3,0.7,65*,32,5,-1
O=c1c2ccc(Cl)cc2[nH]c(=S)n1Cc1cccnc1,0.6,0.4,44,56*,5,4
Cc1cc(C)c(C#N)c(Oc2ccccc2)n1,0.9,0.7,11,26,-2,-5
COc1ccc(S(=O)(=O)n2ccc(C(C)Oc3ccc(-c4ccccc4)c(F)c3)n2)cc1 (centres undefined),0.1,0.8,92*,17,-7,0
COc1ccc(N2Cc3cccc(C(=O)NC(C)CCc4ccco4)c3C2=O)cc1 (centres undefined),0.1,0.2,92*,85*,-9,19
COc1ccc(-n2nc3c(c2NC(=O)c2c(-c4ccccc4Cl)noc2C)CS(=O)(=O)C3)cc1,0.2,0.5,82*,50,-6,0
N#CCc1ccc(C(=O)c2ccccc2)s1,0.8,0.3,20,70*,-6,0
O=C(Nc1ccccc1F)N(CCCN1CCOCC1)Cc1cc2cc3c(cc2[nH]c1=O)OCCO3,0.5,0.1,52*,90*,-1,0
Cn1nc(C(F)(F)F)c2cc(NC(=O)OCc3ccc(C(C)(C)C)cc3)sc21,0.5,0.8,52*,20,-5,38*
CCn1c2ccccc2c2cc(/C=N/NC(=O)c3ccccc3)ccc21,0.9,0.3,8,73*,-8,28
O=C(c1ccccc1)N1CCN(C2CC(=O)N(CCc3ccccc3)C2=O)CC1 (centres undefined),1.1,1.1,-9,-10,19,2
SMILES,CYP2C9 activ,CYP2C19 act,CYP2C9 inhib,CYP2C19 inhib,PostGolgi yeast,PostGolgi ctrl
CC(=O)Nc1ccc(NS(=O)(=O)C(F)(F)F)cc1,0.6,0.9,38,14,-4,5
CC(/C=N\Nc1nnc2c(n1)[nH]c1c(C)cccc12)=C\c1ccco1,1,1.1,-3,-6,-6,10
CCOC(=O)Cc1csc(NC(=O)CC)n1,1,1,2,-2,-2,6
CCOC(=O)C(NC(=O)Nc1ncccn1)(Oc1ccccc1)C(F)(F)F (centres undefined),1.1,1.2,-8,-15,-1,32*
COC(=O)c1ccccc1NC(=O)CSc1ccccc1,1.3,0,-28,95*,-6,12
CC(C)c1nc(SCC(=O)Nc2ccc3c(c2)OCO3)n[nH]1,0.8,0.3,22,73*,1,0
COc1ccc(NC(=O)Nc2ccccc2C(=O)N2CCCC2)cc1,0.8,0.7,16,33,2,15
CNC(=O)c1cc(Nc2nnc(C)c3ccccc23)ccc1OC,1,1.2,1,-24,-9,13
CC(C)(C)C(=O)NC1CCN(S(=O)(=O)c2ccc(C(F)(F)F)cc2)CC1,1,0.2,-3,76*,5,20
N#CC1=C(N)SC(N)=C(C#N)C1c1ccc(C(F)(F)F)cc1,0.6,0.6,38,44,1,0
COc1ccccc1N(CC(=O)NCCc1ccccc1)S(C)(=O)=O,0.8,0.6,18,38,1,5
Cc1onc(-c2c(Cl)cccc2Cl)c1C(=O)NCCN1CCOCC1,1.1,1.1,-10,-7,24,-3
CCCC(=O)c1ccc(-c2ccccc2)cc1,0.8,0.8,18,19,5,-2
CCOC(=O)c1ccc(NC2OC(=O)c3ccccc32)cc1 (centres undefined),1,0.6,-1,37,-3,0
Cc1cc(C(=O)OCC(=O)c2ccc(Br)s2)no1,0.3,0.8,66*,17,-1,4
Cc1c(C#N)c2ccccc2n1CC(=O)NCC1CCCO1 (centres undefined),0.9,0.8,7,24,13,4
COC(=O)c1ccc(CSc2nc3ccccc3c(=O)n2-c2ccccc2)o1,0.3,0.6,74*,44,-10,15
CCn1c(SCC(=O)NCc2ccc(C)cc2)nnc1-c1ccncc1,0.6,0.8,43,20,16,7
COc1ccccc1Nc1nnc(SCC(=O)c2cc(C)n(CC3CCCO3)c2C)s1 (centres undefined),0.7,0.5,26,48,0,23
CN=C(Nc1ccc(Cl)cc1)c1ccc(C(F)(F)F)cc1,0.7,0.2,25,80*,15,10
Cc1ccc(S(=O)(=O)NCc2ccc(C(=O)N3CCN(Cc4ccccc4)CC3)cc2)cc1,0.7,0.6,30,39,-4,9
Cc1ccc(S(=O)(=O)N2CC3(C)CN(S(=O)(=O)c4ccc(C)cc4)CC(C)(C2)C3)cc1,0.7,0.9,32,13,8,-4
Cc1ccc(C)c(NS(=O)(=O)c2cc(C(=O)Nc3cccc(N(C)S(C)(=O)=O)c3)ccc2C)c1,0.2,0.8,79*,24,2,2
CCOC(=O)c1c(-c2ccc(C)s2)csc1NC(=O)c1cccs1,0.9,1.2,10,-17,-6,9

# Screening data: PubChem BioAssay, several laboratories
